Among the data in PubChem BioAssay are composite z-score and z-score values, retold here.

Assay [1] deals with PRMT1 (protein arginine N-methyltransferase 1). In words: small molecules binding arginine methyltransferase PRMT1 – biochemical, small-molecule microarray, 635 nm fluorescence, primary screen (AID 1088).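 Note: binding of Prmt1 protein to compounds spotted on small-molecule microarray slides.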 To be noted: higher = more signal.
A short description of assay [2]: growth effects on S. cerevisiae YJM789 – YJM789 clinical isolate, OD600, 24 h, basal, primary screen (AID 1089).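 Note: growth of clinical yeast isolate S. cerevisiae YJM 789 seeded 1000 cells per well; test concentration not given here.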 Particulars: higher = more signal, called active from +8 up or from −8 down.
A short description of assay [3]: S. pombe growth modifiers, basal conditions – strain 972, OD600, 24 h, no modulator, primary screen (AID 1090).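 Note: basal condition with compound alone and no growth modifier present; test concentration not given here.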 Particulars: S. pombe 972 growth, higher = more signal, called active from +8 up or from −8 down.
The nature of assay [4]: budding yeast growth modifiers under rapamycin – strain BY4716, OD600, 96 h, primary screen (AID 1091). Note: test concentration not given here. Particulars: S. cerevisiae BY4716 + rapamycin, higher = more signal, called active from +8 up or from −8 down.
The target of assay [5] is Torsin-1A-interacting protein 2 (Homo sapiens) (UniProt Q8NFQ8). In words: small molecules binding lysate-expressed LULL1 – cell lysate, human LULL1 lysate, 635/667 nm fluorescence, primary screen (AID 1092).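 Note: probe is lysate of COS7 cells overexpressing human LULL1; score merges per-feature 667 nm fluorescence with signal-to-noise.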 To be noted: small-molecule microarray, hLULL1 lysate binding, 635 nm fluorescence; higher = more signal.
Torsin-1A-interacting protein 2 (Homo sapiens), sequence (Q8NFQ8 whole entry, looked up): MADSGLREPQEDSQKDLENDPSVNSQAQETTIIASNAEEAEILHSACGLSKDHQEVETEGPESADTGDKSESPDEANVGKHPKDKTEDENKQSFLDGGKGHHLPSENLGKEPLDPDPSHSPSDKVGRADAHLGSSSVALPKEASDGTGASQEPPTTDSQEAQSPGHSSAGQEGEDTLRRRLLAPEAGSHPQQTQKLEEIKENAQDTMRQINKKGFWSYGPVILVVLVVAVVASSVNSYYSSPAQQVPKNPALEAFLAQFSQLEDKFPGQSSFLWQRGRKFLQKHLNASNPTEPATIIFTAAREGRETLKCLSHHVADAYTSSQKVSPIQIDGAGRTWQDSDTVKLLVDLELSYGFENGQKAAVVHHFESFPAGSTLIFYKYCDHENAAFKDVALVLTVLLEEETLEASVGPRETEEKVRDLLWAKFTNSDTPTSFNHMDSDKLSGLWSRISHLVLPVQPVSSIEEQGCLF
Assay [6] is described as follows: optical density change of DRC41 E. coli – strain DRC41, OD650, 24 h, E. coli filamentation project, primary screen (AID 1093).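 Note: MC1000 strain lacking acrAB efflux and sulA so SOS filamentation is blocked; test concentration not given here.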 Particulars: E. coli DRC41 growth, higher = more signal, called active from +8 up or from −8 down.
Assay [7] in a line: probe aLefty2 binding to arrayed compounds – biochemical, biotinylated probe, 635/667 nm fluorescence, primary screen (AID 1094).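 Note: score merges spot fluorescence near 667 nm with spot signal-to-noise ratio.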 To be noted: small-molecule microarray, higher = more signal.
For assay [8], the system named is Noggin (protein binding on small-molecule microarray). In words: small molecules binding Noggin protein – biochemical, 635/667 nm fluorescence, primary screen (AID 1095).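 Note: score merges 667 nm feature fluorescence with signal to noise over triplicate slides.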 Particulars: 635 nm fluorescence, higher = more signal.
Assay [9] has as its target Neurogenic locus notch homolog protein 3 (Homo sapiens) (UniProt Q9UM47). In words: small molecules binding NOTCH3 protein – biochemical, 635/667 nm fluorescence, primary screen (AID 1096). To be noted: small-molecule microarray, 635 nm fluorescence, higher = more signal.
Assay [10] is described as follows: probe aEGFR binding to arrayed compounds – biochemical, biotinylated probe, 635/667 nm fluorescence, primary screen (AID 1097).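 Note: probe is a biotinylated anti-EGFR antibody binding compounds printed on slides; score combines fluorescence near 667 nm and signal to noise of each spot.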 To be noted: small-molecule microarray, higher = more signal.
The subject of assay [11] is Plasmodium falciparum Sir2 (PF13_0152, Sir2A). The assay is described as follows: Plasmodium falciparum Sir2A binding compounds – biochemical, small-molecule microarray, 635 nm fluorescence, primary screen (AID 1098).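 Note: score merges spot fluorescence intensity with its signal-to-noise ratio.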 Particulars: fluorescence 635 nm, higher = more signal.
The nature of assay [12]: probe aDKK1 binding to arrayed compounds – biochemical, biotinylated probe, 635/667 nm fluorescence, primary screen (AID 1099).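 Note: score merges 667nm spot fluorescence with signal to noise across triplicate slides; reference of the scale not given here.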 Particulars: small-molecule microarray, higher = more signal.
The nature of assay [13]: probe aCHRDL2 binding to arrayed compounds – biochemical, biotinylated probe, 635/667 nm fluorescence, primary screen (AID 1100). Particulars: small-molecule microarray, higher = more signal.
The nature of assay [14]: change in splice reporter luminescence, either direction, cell-based, HEK293, spliceosome inhibition project, primary screen (AID 1101).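 Note: HEK293 cells carrying a splicing-competent luciferase reporter gene; test concentration not given here.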 Particulars: HEK293 splicing luciferase reporter, 24 h, higher = more signal, called active from +8 up or from −8 down. For orientation: In a reporter assay the amount or activity of a reporter protein is the signal.
Assay [15] deals with Fibroblast growth factor 10 (Homo sapiens) (UniProt O15520). In words: compounds binding fibroblast growth factor 10 – biochemical, small-molecule microarray, 635 nm fluorescence, primary screen (AID 1102). Particulars: FGF10 binding, fluorescence 635 nm, higher = more signal.
Fibroblast growth factor 10 (Homo sapiens), sequence (O15520 whole entry, looked up): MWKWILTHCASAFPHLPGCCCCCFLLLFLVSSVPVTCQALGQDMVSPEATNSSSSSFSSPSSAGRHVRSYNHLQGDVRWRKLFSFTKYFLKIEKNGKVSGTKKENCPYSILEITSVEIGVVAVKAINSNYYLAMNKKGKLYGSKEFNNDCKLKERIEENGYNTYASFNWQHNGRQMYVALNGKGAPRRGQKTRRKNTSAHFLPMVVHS
Assay [16] relates to glycogen synthase kinase-3 (GSK3A per assay name; protocol says GSK3B). The assay is described as follows: compounds binding glycogen synthase kinase-3 – biochemical, small-molecule microarray, 635 nm fluorescence, GSK3A, primary screen (AID 1103). Note: the record names both GSK3A and GSK3B. To be noted: fluorescence 635 nm, higher = more signal.
The target of assay [17] is Epidermal growth factor receptor (Homo sapiens) (UniProt P00533). The assay is described as follows: compounds binding epidermal growth factor receptor – biochemical, small-molecule microarray, 635 nm fluorescence, primary screen (AID 1104).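 Note: score merges 667 nm emission intensity with spot signal to noise over triplicate slides.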 To be noted: EGFR binding, higher = more signal.
Epidermal growth factor receptor (Homo sapiens), sequence (P00533 whole entry, looked up): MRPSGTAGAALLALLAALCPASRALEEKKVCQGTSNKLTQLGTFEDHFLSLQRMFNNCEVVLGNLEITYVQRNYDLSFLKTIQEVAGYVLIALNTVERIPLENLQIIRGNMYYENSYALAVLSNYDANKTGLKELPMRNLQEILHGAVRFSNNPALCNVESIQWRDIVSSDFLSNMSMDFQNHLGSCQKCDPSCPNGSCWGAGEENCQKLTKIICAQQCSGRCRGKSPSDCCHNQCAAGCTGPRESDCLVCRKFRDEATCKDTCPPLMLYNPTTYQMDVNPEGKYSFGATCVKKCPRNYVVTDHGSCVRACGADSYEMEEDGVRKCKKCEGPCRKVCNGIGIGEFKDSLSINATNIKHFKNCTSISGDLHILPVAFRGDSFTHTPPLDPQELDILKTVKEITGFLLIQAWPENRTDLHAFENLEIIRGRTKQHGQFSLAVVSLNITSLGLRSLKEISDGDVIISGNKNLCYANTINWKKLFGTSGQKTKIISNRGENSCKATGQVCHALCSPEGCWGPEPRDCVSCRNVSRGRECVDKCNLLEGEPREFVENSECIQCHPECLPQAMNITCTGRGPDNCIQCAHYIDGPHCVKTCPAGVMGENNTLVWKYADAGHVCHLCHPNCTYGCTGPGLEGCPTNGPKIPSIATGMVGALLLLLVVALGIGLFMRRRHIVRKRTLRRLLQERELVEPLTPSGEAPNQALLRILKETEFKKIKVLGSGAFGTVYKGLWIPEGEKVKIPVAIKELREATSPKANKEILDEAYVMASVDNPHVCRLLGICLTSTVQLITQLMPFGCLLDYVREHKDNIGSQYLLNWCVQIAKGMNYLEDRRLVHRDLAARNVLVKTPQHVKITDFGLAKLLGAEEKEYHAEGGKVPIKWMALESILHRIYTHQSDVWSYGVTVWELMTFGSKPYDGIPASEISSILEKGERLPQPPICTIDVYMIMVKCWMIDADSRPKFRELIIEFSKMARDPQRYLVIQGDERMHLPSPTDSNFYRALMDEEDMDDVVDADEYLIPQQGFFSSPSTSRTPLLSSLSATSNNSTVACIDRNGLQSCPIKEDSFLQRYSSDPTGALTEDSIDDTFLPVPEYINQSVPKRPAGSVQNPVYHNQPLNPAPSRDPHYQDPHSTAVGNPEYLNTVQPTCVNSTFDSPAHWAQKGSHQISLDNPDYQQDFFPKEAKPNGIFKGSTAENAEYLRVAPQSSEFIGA
Assay [18] deals with Follistatin-related protein 3 (Homo sapiens) (UniProt O95633). In words: compounds binding follistatin-related protein 3 – biochemical, small-molecule microarray, 635 nm fluorescence, primary screen (AID 1105).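 Note: score merges emission near 667 nm and signal to noise per printed spot across three slides.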 To be noted: FSTL3 binding, higher = more signal.
Follistatin-related protein 3 (Homo sapiens), sequence (O95633 whole entry, looked up): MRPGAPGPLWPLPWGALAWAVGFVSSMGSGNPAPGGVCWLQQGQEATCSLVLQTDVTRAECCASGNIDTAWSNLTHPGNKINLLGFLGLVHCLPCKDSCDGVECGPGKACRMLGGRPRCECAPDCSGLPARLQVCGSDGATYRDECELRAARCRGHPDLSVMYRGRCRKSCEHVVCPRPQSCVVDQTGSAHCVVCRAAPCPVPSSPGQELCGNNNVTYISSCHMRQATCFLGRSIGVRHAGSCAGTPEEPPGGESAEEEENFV
Assay [19] concerns the target Dickkopf-related protein 1 (Homo sapiens) (UniProt O94907). The assay is described as follows: small molecules binding DKK1 protein – biochemical, small-molecule microarray, 635 nm fluorescence scan, primary screen (AID 1106).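 Note: score merges emission near 667 nm with signal to noise over three replicate slides.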 To be noted: higher = more signal.
Assay [20] relates to Inhibin beta A chain (activin A). In words: small molecules binding activin A – biochemical, small-molecule microarray, 635 nm fluorescence scan, primary screen (AID 1107).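 Note: mouse activin A protein probed at 4.33 µg/mL on printed slides; score merges bound-protein fluorescence near 667 nm with spot signal-to-noise.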 To be noted: INHBA, higher = more signal.

Active and inactive are the calls of the source.

Dickkopf-related protein 1 (Homo sapiens), sequence (O94907 whole entry, looked up): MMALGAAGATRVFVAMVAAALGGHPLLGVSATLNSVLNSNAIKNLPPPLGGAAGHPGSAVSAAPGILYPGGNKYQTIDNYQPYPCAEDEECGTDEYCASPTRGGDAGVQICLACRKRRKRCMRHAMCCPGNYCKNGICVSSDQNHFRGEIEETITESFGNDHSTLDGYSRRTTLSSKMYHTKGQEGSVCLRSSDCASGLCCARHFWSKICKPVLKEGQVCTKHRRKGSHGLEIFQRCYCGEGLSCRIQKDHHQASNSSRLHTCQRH
Neurogenic locus notch homolog protein 3 (Homo sapiens), sequence (Q9UM47 whole entry, looked up): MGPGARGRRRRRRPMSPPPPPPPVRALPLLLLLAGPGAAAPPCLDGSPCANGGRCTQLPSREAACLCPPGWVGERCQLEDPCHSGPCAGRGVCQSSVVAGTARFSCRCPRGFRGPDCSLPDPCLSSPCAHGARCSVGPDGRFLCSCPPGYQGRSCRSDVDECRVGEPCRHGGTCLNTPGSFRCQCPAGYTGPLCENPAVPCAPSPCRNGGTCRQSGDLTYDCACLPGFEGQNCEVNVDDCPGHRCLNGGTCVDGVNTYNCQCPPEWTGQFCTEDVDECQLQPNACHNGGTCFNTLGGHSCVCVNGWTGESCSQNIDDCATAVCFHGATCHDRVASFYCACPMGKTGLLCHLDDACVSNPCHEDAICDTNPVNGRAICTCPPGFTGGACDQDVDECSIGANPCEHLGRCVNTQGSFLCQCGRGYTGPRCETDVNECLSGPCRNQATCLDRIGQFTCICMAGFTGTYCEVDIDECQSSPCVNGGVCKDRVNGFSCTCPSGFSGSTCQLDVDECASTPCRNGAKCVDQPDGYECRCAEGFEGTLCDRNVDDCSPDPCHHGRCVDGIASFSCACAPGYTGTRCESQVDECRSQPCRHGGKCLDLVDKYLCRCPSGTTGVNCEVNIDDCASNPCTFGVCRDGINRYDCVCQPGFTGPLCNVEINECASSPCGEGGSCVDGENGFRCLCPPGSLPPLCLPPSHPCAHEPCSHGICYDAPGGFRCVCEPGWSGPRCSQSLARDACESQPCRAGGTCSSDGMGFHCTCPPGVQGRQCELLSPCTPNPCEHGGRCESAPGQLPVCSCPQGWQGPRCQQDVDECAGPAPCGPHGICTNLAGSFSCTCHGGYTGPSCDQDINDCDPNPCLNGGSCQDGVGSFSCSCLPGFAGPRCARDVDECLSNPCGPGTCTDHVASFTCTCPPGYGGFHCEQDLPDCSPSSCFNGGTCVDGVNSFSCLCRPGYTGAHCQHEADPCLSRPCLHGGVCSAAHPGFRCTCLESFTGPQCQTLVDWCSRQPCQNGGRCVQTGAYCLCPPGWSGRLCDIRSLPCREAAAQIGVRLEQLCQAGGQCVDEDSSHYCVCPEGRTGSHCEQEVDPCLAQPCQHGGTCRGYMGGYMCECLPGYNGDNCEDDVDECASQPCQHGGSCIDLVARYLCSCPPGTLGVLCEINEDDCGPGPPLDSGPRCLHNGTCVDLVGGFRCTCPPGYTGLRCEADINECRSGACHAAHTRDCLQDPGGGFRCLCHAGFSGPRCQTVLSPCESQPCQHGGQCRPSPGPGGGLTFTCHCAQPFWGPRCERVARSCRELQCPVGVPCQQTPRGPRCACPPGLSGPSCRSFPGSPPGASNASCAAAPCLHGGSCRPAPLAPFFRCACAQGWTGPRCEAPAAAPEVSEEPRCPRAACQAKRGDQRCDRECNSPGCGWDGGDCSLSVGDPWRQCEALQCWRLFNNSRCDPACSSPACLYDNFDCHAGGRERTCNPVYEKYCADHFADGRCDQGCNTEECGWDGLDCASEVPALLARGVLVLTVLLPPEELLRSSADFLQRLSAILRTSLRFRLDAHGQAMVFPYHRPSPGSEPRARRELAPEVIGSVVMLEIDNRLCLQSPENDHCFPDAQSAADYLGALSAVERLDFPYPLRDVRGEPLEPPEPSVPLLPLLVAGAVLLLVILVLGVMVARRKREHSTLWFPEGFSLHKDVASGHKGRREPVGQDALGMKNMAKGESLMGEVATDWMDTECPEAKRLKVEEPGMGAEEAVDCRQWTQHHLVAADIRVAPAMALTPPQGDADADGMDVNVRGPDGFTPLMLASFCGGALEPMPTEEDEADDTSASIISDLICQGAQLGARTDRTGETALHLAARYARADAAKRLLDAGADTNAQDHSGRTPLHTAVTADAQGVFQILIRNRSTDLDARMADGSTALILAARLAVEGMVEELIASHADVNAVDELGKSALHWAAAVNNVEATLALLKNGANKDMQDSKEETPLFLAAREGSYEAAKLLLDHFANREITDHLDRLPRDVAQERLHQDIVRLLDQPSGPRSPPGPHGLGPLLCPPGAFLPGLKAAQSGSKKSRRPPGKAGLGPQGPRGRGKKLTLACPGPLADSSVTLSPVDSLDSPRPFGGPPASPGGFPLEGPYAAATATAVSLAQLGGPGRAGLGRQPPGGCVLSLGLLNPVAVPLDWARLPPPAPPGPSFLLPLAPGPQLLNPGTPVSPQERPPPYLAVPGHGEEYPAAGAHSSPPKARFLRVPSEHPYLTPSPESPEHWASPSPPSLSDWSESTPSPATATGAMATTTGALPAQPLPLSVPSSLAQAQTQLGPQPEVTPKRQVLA

As for `O=C1c2ccccc2[C@](Cc2ccccc2I)(C(=O)NCC(F)(F)F)[C@H](c2ccc(CO)cc2)N1Cc1ccccc1C(F)(F)F`, the composite z-score in assay [1] was 1.34; in assay [5], 2.54; in [7] it was -0.366; in assay [8] it was -0.11; in assay [9] it was 1.02; in assay [10] it was 0.0443. Moreover, the composite z-score in [11] was 0.795; in assay [12], -0.582; in assay [13], -0.243; in [15], 0.222; in assay [16], 0.926; in [17] it was 0.106. In addition, the composite z-score in assay [18] was 0.523; in assay [19], 0.0221; in [20] it was -0.33. In addition, the z-score in [2] was 0.129 (inactive); in assay [3], -1.15 (inactive); in assay [4] it was -1.32 (inactive); in assay [6], 0.098 (inactive); in assay [14], 0.133 (inactive).

As for `COCCOC(=O)N1C(=O)[C@@]2(c3cc(C#CCNC(N)=O)ccc31)[C@H](c1ccc(OCCO)cc1)N1[C@H](c3ccccc3)[C@H](c3ccccc3)OC(=O)[C@H]1[C@@H]2C(=O)N1CCCCCCC1`, the composite z-score in assay [1] was found to be 0.844; in [5], 0.789; in assay [7], 1.09; in assay [8], 0.406; in assay [9] it was 0.555; in assay [10], 0.0199. The composite z-score in [11] is 0.795; in assay [12] it was 1.48; in assay [13], 1.11; in [15], 0.198; in assay [16], -0.246; in assay [17], 0.0212. In addition, the composite z-score in assay [18] was determined as 0.895; in assay [19], 0.199; in [20] it was 1.69. In addition, the z-score in [2] was 1.64 (inactive); in assay [3], 0.501 (inactive); in [4], 3.94 (inactive); in assay [6] it was 2.27 (inactive); in [14], -0.908 (inactive).

As for `C[C@H]1COC(=O)[C@@H]2CCCN2C(=O)[C@@H](C)COC(=O)[C@@H]2CCCN2C1=O`, the composite z-score was -0.8 in assay [1]; -0.863 in [5]; -0.175 in assay [7]; 0.381 in assay [8]; -0.493 in [9]; -0.071 in assay [10]. For the same compound, the composite z-score is -0.0175 in [11]; -0.37 in assay [12]; -0.675 in assay [13]; 0.419 in assay [15]; -0.295 in [16]; 0.514 in [17]. Besides, the composite z-score is -0.0914 in assay [18], 0.563 in assay [19] and -0.0885 in assay [20]. Moreover, the z-score is -0.173 (inactive) in [2]; -0.649 (inactive) in [3]; -1.65 (inactive) in [4]; 0.493 (inactive) in assay [6]; -0.0582 (inactive) in [14].

As to `C=CCN1C(=O)[C@@]2(Cc3ccccc3)N=C(c3ccc(OCCCO)cc3)O[C@H]2c2ccccc21`, the composite z-score in [1] was determined as 1.36; in assay [5], 2.77; in assay [7], 0.44; in assay [8], 0.293; in assay [9], 1.08; in assay [10], 0.031. For the same compound, the composite z-score came out at 1.59 in assay [11]; 1.07 in assay [12]; 1.19 in assay [13]; 0.534 in assay [15]; 0.876 in assay [16]; 0.96 in [17]. For the same compound, the composite z-score in [18] was 0.956; in assay [19] it was 0.613; in assay [20], 0.965. The z-score is -0.772 (inactive) in assay [2]; -5.06 (inactive) in [3]; 1.63 (inactive) in assay [4]; 0.612 (inactive) in assay [6]; -0.298 (inactive) in assay [14].

Take `Cc1ccc(S(=O)(=O)c2cc3oc2CC[C@@H](CO)NC(=O)N(C)Cc2cn(nn2)C[C@H](Cc2ccccc2)NC3=O)cc1`: the composite z-score in assay [1] was 0.0985; in [5], 1.66; in assay [7] it was -0.131; in [8], 0.0818; in assay [9], -0.773; in assay [10], -0.156. Further, the composite z-score in assay [11] is 1.36; in assay [12], -0.122; in [13], -0.0291; in [15], -0.0287; in assay [16], 0.164; in assay [17], -0.497. For the same compound, the results for the composite z-score in assay [18], in assay [19] and in assay [20] were -0.233, -0.266 and -0.171, respectively. The z-score was 0.342 (inactive) in assay [2]; -0.772 (inactive) in [3]; 0.0417 (inactive) in assay [4]; 2.79 (inactive) in assay [6]; -0.0233 (inactive) in assay [14].
